An excerpt weighted towards active compounds, which were near 9.4% of everything screened.
ALDH1A1 inh = ALDH1A1 (human) enzyme inhibition | P00352 | Purified ALDH1A1, NADH fluorescence, propionaldehyde substrate | Potency, µM (series often up to 75.3 µM), for the others: at the top dose activity, negative = inhibition, hits mostly inhibitors | actives 7.3% (n = 220,000); active means well fitted inhibition curve with a large enough effect, not every such curve was filed as active; inconclusive means small, poorly fitted or top-dose-only effect, or another doubt; inactive means no such curve, though single readings can be large or run the other way;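 further: potency means the concentration at half of the fitted maximal effect; plate controls were no enzyme wells and a reference inhibitor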
Target sequence (P00352 whole entry, looked up): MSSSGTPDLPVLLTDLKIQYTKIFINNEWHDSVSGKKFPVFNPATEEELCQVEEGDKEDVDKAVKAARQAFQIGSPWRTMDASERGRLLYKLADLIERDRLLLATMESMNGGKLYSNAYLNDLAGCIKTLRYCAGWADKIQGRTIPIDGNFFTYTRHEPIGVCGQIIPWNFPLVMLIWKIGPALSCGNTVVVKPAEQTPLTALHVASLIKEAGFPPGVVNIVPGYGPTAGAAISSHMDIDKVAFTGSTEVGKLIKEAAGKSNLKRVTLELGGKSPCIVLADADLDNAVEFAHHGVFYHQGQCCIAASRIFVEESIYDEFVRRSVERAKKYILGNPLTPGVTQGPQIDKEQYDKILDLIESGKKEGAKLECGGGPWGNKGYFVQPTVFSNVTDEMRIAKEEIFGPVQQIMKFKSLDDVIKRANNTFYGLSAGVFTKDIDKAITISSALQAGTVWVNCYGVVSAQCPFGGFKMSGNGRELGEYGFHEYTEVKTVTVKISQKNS
HPGD block = inhibitors of human 15-hydroxyprostaglandin dehydrogenase (HPGD); AID 894; Potency, µM, for inactives: at the top dose activity change, negative = inhibition, most hits filed as inhibitors; purified HPGD, NADH fluorescence kinetic, PGE2 substrate; actives 4.3% (n = 150,000); P15428; active means well fitted inhibition curve with a large enough effect, not every such curve was filed as active; inconclusive means small, poorly fitted or top-dose-only effect, or another doubt; inactive means no such curve, though single readings can be large or run the other way; further: potency means the concentration at half of the fitted maximal effect; on the % scale 0 is the no-effect control and ±100 the full control effect
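NADH formation kinetics: reaction with 30 uM PGE2 and 1 mM NAD+ (final), 20 nM enzyme, Tris-HCl pH 8 with Tween 20, after 15 min compound preincubation at room temperature. Fluorescence change, last versus first of five reads.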
HTT cytoprotect = cytoprotection in Huntington HTT-Q103 PC12 cell model. PC12 HTT-Q103 induced, cytoprotection, ATP luminescence, 40 h. Potency, µM (top dose mostly 56.4 µM), inactives show cytoprotection (ATP increase), actives largely listed as activators. actives 0.14% (n = 230,000). AID 1471; further: potency means the concentration at half of the fitted maximal effect; % of control where 0% means no effect; nearly all actives have a fitted effect of over 45% in size
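Huntington model: PC12 line, ecdysone-inducible HTTQ103 exon1–GFP, tebufenozide 100 nM. Test articles in a dose series. Endpoint luminescence from cellular ATP.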
HTT aggregate = inhibitors of mutant huntingtin aggregate formation in PC12 cells; PC12 HttQ103-GFP aggregates, Acumen cytometry, 40 h; Potency, µM (series often up to 46.1 µM), for inactives: at the top dose activity change, negative = inhibition, hits mostly inhibitors; actives 1.1% (n = 220,000); AID 1688; further: potency means the concentration at half of the fitted maximal effect; on the % scale 0 is the no-effect control and ±100 the full control effect; nearly all actives have a fitted effect of over 60% in size
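Aggregate formation scored by laser-scanning cytometer (488 excitation, 500–530 emission) in lysed PC12 cells expressing Q103-GFP after 100 nM tebufenozide induction; library tested in dose series, with ATPLite reagent added in the multiplex.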
IMPase Li inh = membrane-permeable IMPase blocker, potentiated with lithium; CHO-M1 cells, IP1 TR-FRET (IP-One), carbachol + lithium; Potency, µM (highest dose often 59.4 µM), for the others: at the highest dose activity, negative = IMPase inhibition, hits mostly inhibitors; actives 0.35% (n = 210,000); AID 1457;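 further: IP1 builds up when IMPase is blocked and the TR-FRET signal falls; potency means the concentration at half of the fitted maximal effect; plate controls were basal vehicle for no effect and high inhibitor control for full effect; nearly all actives have a fitted effect of over 50% in size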
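Concentration–response in CHO-M1 cells, lithium-potentiated; 30 min at 37C. IP1 detected by competitive TR-FRET after 10 min lysis at RT. Hill-fitted AC50.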
IMPase cell inh = cell-permeable inhibitors of inositol monophosphatase (IMPase); 120,000 tested, under 10 active; inhibition (IP1 accumulation), % at 46.1 µM; CHO-M1 cells, IP1 accumulation, HTRF TR-FRET ratio; active means well fitted curve in the direction sought with a large enough effect in the signal ratio, not every such curve was filed as active; inconclusive means small, poorly fitted or top-dose-only effect, or a change in a side signal; inactive means no such curve, though single readings can be large or run the other way; the % refers to the signal ratio;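 further: cells stimulated with carbachol in lithium chloride buffer; plate controls were DMSO basal wells for no effect and reference inhibitor wells for full effect; higher means more IMPase inhibition seen as more IP1 and lower FRET ratio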
Target sequence (P97697 whole entry, looked up): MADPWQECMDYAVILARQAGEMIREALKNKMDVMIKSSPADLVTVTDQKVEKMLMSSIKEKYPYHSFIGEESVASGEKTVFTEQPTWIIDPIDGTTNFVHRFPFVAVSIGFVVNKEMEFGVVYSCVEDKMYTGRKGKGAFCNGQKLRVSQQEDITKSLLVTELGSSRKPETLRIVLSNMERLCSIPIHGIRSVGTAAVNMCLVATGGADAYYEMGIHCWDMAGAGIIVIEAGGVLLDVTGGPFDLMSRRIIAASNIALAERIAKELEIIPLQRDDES
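The IP-One HTRF competitive assay in carbachol-stimulated CHO-M1 cells quantifies cellular IP1. Compounds spanned up to 46 uM final, and activity is expressed as AC50 from concentration-response fits of the ratio and donor data.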
Numbers without * were called inactive; ? = inconclusive; . = not tested or not shown; [ ] = another dose, or the depositor's remark. Unless noted, the call rests on the fitted dose curve; in most records, active means well fitted curve in the direction sought with a large enough effect; inconclusive means small, poorly fitted or top-dose-only effect, or another doubt; inactive means no such curve, though single readings can be large; an effect the other way counts as inactive or inconclusive.

SMILES	ALDH1A1 inh	HPGD block	HTT cytoprotect	HTT aggregate	IMPase Li inh	IMPase cell inh
CC1=C(/C=C/C(C)=C\C=C\C(C)=C\C=C\C=C(C)\C=C\C=C(C)\C=C\C2=C(C)C[C@@H](O)CC2(C)C)C(C)(C)C[C@H](O)C1	.	.	22%	2%	.	.
CN(C)CCNc1nc2c(c(=O)[nH]c(=O)n2C)n1CC(O)COc1ccc(Cl)cc1Cl (stereo not drawn)	?	22µM*	-9%[0.074 µM]	13%	6%[38.3 µM]	2
CC(=O)Nc1sc(NC(=O)c2ccc(Cl)cc2)nc1-c1cccs1	-9%	-19%	-21%	-4%	7%[38.3 µM]	-2
C/C(=N\Nc1ccc(S(=O)(=O)Nc2ccccc2)cc1[N+](=O)[O-])c1ccncc1	2%	.	-57%	6%	6%	.
O=C(CSc1nnc(Nc2ccccc2F)s1)Nc1cccc(S(=O)(=O)N2CCCCC2)c1	22µM*	-10%	8%[10 µM]	0%	12%	.
CN(C)CC(C)(C)CNC(=O)c1ccc(Cc2nc3ccccc3[nH]2)cc1	13%	-5%	.	.	.	.
Cc1ccc2oc(=O)c(/C=C(\O)c3ccccc3)nc2c1	?	.	44%	-15%	-4%	.
O=S(=O)(c1ccccc1F)N1CCN(Cc2nc3ccccc3[nH]2)CC1	11µM*	-7%	12%	-3%	33%[38.3 µM]	-2
COc1ccc2nc(SCC(=O)Nc3ccc(S(=O)(=O)N4CCCC4)cc3)c(C#N)cc2c1	?	-13%	-7%	20%	12%[38.3 µM]	-10
O=C(Nc1ccc2oc(-c3cccnc3)nc2c1)c1ccc(-c2cccc(OC(F)(F)F)c2)o1	.	.	.	.	.	-15
O=C(/C=N\O)NCCCNCc1ccccc1	22µM*	-8%	-4%	-6%	-24%[38.3 µM]	2
CCOc1cccc(C(=O)NC(=S)Nc2ccc(N3CCN(CC)CC3)cc2)c1	?	.	-26%	35%	22%	.
Cc1cc2c(cc1C)NC(CC(=O)Nc1ccccc1SC(F)(F)F)C(=O)N2 (stereo not drawn)	.	.	.	.	.	0
CN(C)c1cccc(C(=O)n2cc(C(=O)c3cc(F)ccc3O)cn2)c1	4.5µM*	-17%	-12%[10 µM]	?	5%[38.3 µM]	-2
CN1CCN(CCCNC(=O)C2CC(=O)N(C3CCCCC3)C2)CC1 (stereo not drawn)	0%	0%	-15%[0.074 µM]	-15%	11%[38.3 µM]	2
CC(C)CC(=O)NC(=S)NNC(=O)c1ccc([N+](=O)[O-])cc1	-4%	32µM*	-10%[10 µM]	-2%	5%	.
CN(C)c1ccc(S(=O)(=O)NCC(=O)OCC(=O)Nc2cccc(Cl)c2)cc1[N+](=O)[O-]	7.9µM*	3%	-6%[10 µM]	15%	-2%	.
Cc1ccc2nc(/C(C#N)=C\c3cc(O)ccc3[N+](=O)[O-])[nH]c2c1	2%	.	-130%	-1%	-2%	.
CC(=O)Nc1ccc(/C=C(\C#N)C(=O)NCc2ccccc2)cc1	-9%	?	.	-18%	-2%	.
O=C(CSc1c[nH]c2ccccc12)NCC1CCCO1 (stereo not drawn)	-5%	4µM*	-11%[10 µM]	1%	21%[38.3 µM]	7
CCCCC(=O)NC(c1cccs1)c1cc(Cl)c2cccnc2c1O (stereo not drawn)	7.1µM*	.	-57%[10 µM]	-42%[9.22 µM]	5%	.
Cc1cccc(NC(=S)NCC2CCCO2)c1 (stereo not drawn)	-5%	14µM*	15%	15%	18%[38.3 µM]	-4
COc1ccc(Br)cc1S(=O)(=O)NNC(=O)c1c(C)nc2ccccn12	?	.	-17%[10 µM]	-3%[9.22 µM]	15%	.
Cc1ccc(C(NC(=O)N2CC(C)OC(C)C2)C(Cl)Cl)cc1F (stereo not drawn)	10µM*	-7%	1%[10 µM]	?	13%	2
Cc1ccc(S(=O)(=O)N2CCOCC2)cc1C(=O)N1CCOCC1	-9%	-5%	-2%	13%[9.22 µM]	1%[38.3 µM]	-11
SMILES	ALDH1A1 inh	HPGD block	HTT cytoprotect	HTT aggregate	IMPase Li inh	IMPase cell inh
CCCCCCCC#Cc1ccccc1C(NC(=O)OC)C(C(=O)OC)C(=O)OC (stereo not drawn)	12%[13.5 µM]	.	?	.	.	.
COc1ccccc1CNC(=O)C1CCC1	-5%	14µM*	5%[10 µM]	12%	1%	.
O=S(=O)(O)c1cc(O)c2c(N=Cc3ccccc3O)cc(S(=O)(=O)O)cc2c1	?	-25%	2%[10 µM]	.	14%	.
O=C(/C=C\c1ccc(O)cc1)c1ccc(O)cc1O	.	.	5%[1.9 µM]	.	.	-5
N=C1C=CC(=C(c2ccc(N)cc2)c2ccc(N)cc2)C=C1	7%[13.5 µM]	10µM*	-31%[10 µM]	.	28%	.
COc1ccc(-c2nc(SCC(=O)Nc3ccc4c(c3)OCO4)c(-c3ccccc3)[nH]2)cc1	.	.	.	.	.	-3
COc1ccc(/C=N/N2C(=N)SCC2=O)cc1	.	.	-18%[10 µM]	11%[9.22 µM]	.	.
COc1ccc(S(=O)(=O)Oc2ccc3c(c2)O/C(=C\c2cccnc2)C3=O)cc1	7.9µM*	16µM*	8%[10 µM]	?	18%[38.3 µM]	-5
COc1ccc(NS(=O)(=O)c2ccc(S(=O)(=O)N3CCCC3)cc2)cc1Cl	13µM*	-8%	32%	?	32%[38.3 µM]	8
COc1ccc(NS(=O)(=O)c2ccc(Oc3cccc(C(=O)O)c3)cc2)cc1	0.71µM*	.	-57%	-5%	0%	.
N#C/C(=C\c1ccc(F)cc1)c1nc(-c2ccc(-c3ccccc3)cc2)cs1	.	.	.	.	.	-10
CC1(C)OC(=O)C(=CNc2ccccc2)C(=O)O1	?	-18%	-16%[0.074 µM]	-2%	-13%[38.3 µM]	2
O=c1c2ccccc2nc(-c2ccc(Cl)c(Cl)c2)n1O	6%	-5%	-1%[10 µM]	?	8%[38.3 µM]	-7
COc1ccc(NS(=O)(=O)c2cccc(Cl)c2Cl)cc1S(=O)(=O)N1CCCCC1	0.35µM*	-3%	2%[10 µM]	-24%	-3%	0
CC1=C(C(=O)OCC2CCCO2)C(c2ccc(C)o2)C2=C(CC(c3ccc(N(C)C)cc3)CC2=O)N1 (stereo not drawn)	10µM*	-8%	4%[0.074 µM]	-4%	5%	-9
CN1CCN(C2=C(Cl)C(=O)N(c3cccc(Cl)c3)C2=O)CC1	?	-1%	3%	?	-11%	6
Cc1cn(-c2ccc(Br)cc2)[nH]c1=O	4%	25µM*	-1%[10 µM]	3%	4%	15
COc1cc2nc(CN(C)CC(=O)Nc3ccc(N4CCOCC4)cc3)[nH]c(=O)c2cc1OC	28µM*	?	4%	21%	-2%[38.3 µM]	17
CC(NC(=O)COc1ccc(Br)cc1)C(=O)O (stereo not drawn)	10µM*	-15%	1%	4%	6%[38.3 µM]	-11
O=C1c2ccccc2-c2c1cccc2C(=O)N1CCN(C(=O)c2ccco2)CC1	16µM*	-10%	5%	28%	-1%[38.3 µM]	6
Cc1noc(/C=C/N(C)C)c1S(=O)(=O)N1CCCC(C(=O)NC(C)c2ccccc2)C1 (stereo not drawn)	7.5µM*	32µM*	-10%	-10%	7%[38.3 µM]	2
